# Test results from the supplement of paper PMC10981050.
# Several values for one entry are separate records, joined by “and”; a condition that tells them apart may be missing. Identical values can stand only once. Counter-ions that a name gives are not always drawn.
# Tests used:
# Assay in all cases: cell viability relative to vehicle control; higher = less cytotoxic
# Settings in all cases: 10 µM
# K562 = test system: K562
# Method in brief: (§1)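 Four leukaemia lines, as CRISPR-edited mutant clones and isogenic wild-type clones, were tested against Selleck bioactive, kinase and epigenetic probe libraries after removal of identity-inconsistent compounds. Cells were exposed to a single 10 µM dose for 48 h, and CellTiter-Glo luminescence was then read. Viability was calculated relative to the on-plate vehicle control.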
# MARIMO = test system: MARIMO
# Method in brief: as §1
# MOLM14 = test system: MOLM14
# Method in brief: as §1
# OCI-AML2 = test system: OCI-AML2
# Method in brief: as §1
SMILES,cell viability (K562; SRSF2 genotype: SRSF2 P95H/wt),cell viability (K562; SRSF2 genotype: SRSF2 wt/wt) [%],cell viability (MARIMO; SRSF2 genotype: SRSF2 P95H/wt) [%],cell viability (MARIMO; SRSF2 genotype: SRSF2 wt/wt) [%],cell viability (MOLM14; SRSF2 genotype: SRSF2 P95H/wt) [%],cell viability (MOLM14; SRSF2 genotype: SRSF2 wt/wt) [%],cell viability (OCI-AML2; SRSF2 genotype: P95H/wt) [%],cell viability (OCI-AML2; SRSF2 genotype: wt/wt) [%]
O=C1C(=C(O)C=Cc2ccc(O)cc2)C(O)=C([C@@H]2O[C@H](CO)[C@@H](O)[C@H](O)[C@H]2O)C(=O)C1(O)[C@@H]1O[C@H](CO)[C@@H](O)[C@H](O)[C@H]1O (some centres not stated) [Hydroxy safflor yellow A],90% and 88%,84.7,90.1,97.3,85.4,87.7,89.7,104
COc1ccc2cccc(CCNC(C)=O)c2c1 [Agomelatine],110% and 101%,104,97.7,106,104,102,101,101
CCNC(=O)c1noc(-c2cc(Cl)c(O)cc2O)c1-c1ccc(OC)cc1,20.7% and 32.8%,25.5,31.9,25.1,2.02,2.25,16.2,20.2
N[C@@]1(C(=O)O)CS(=O)(=O)[C@H]2[C@H](C(=O)O)[C@H]21,104% and 109%,115,107,105,109,113,113,98.1
CN(C)N(C)C(=O)[C@@]1(Cc2ccccc2)CCCN(C(=O)[C@@H](Cc2c[nH]c3ccccc23)NC(=O)C(C)(C)N)C1 [Anamorelin],82.4% and 78.3%,80.7,70.5,74.3,76.5,78.8,69.2,68.2
Cc1nc(-c2ccc(OCC(C)C)c(C#N)c2)sc1C(=O)O [Febuxostat (Uloric)],93.4% and 98.2%,100,102,111,107,105,119,123
Cc1nc2c(O)cccc2c(=O)[nH]1,94.6% and 99.4%,114,99.4,93.8,95.6,101,94.2,108
CC(=O)N1CCN(c2ccc(NC(=O)Cc3cnc(-c4ccnc(F)c4)c(C)c3)nc2)CC1,88.7% and 84.8%,82.3,85.7,97.8,80.4,86.7,91.1,94.6
Cc1cc(C)c(CNC(=O)c2cc(-c3ccc(N4CCN(C)CC4)nc3)cc3c2c(C)cn3C(C)C)c(=O)[nH]1,83.8% and 78.9%,86,90.1,94.2,80.4,83.3,70.6,82.2
O=C(O)c1cc(C(F)(F)F)ccc1N1CC[C@H](OCc2ccccn2)C1,107% and 109%,100,114,113,102,102,106,104
Cc1cccc(CC(=O)N2CCc3c2ccc(-c2cn(C)c4ncnc(N)c24)c3F)n1,75.2% and 84.4%,80.4,74.5,72.5,80.8,93.8,69.3,73.8
CCCC(CCC)C(N)=O [Valpromide],96.1% and 94.6%,100,99.5,101,102,99.5,95,107
"C=C(C)C1CC=C(C)CC1 (single isomer, unassigned; (+)) [(+)-Dipentene]",114% and 103%,116,104,108,110,108,109,115
Cc1ccc(C(=O)N(CCCN)[C@@H](c2oc3cc(Cl)ccc3c(=O)c2Cc2ccccc2)C(C)C)cc1,0.65% and 0.76%,0.52,0.39,0.45,0.45,0.45,0.35,0.4
C[C@H]1[C@H](C)CC[C@]2(C(=O)O[C@@H]3O[C@H](CO[C@@H]4O[C@H](CO)[C@@H](O[C@@H]5O[C@@H](C)[C@H](O)[C@@H](O)[C@H]5O)[C@H](O)[C@H]4O)[C@@H](O)[C@H](O)[C@H]3O)CC[C@]3(C)C(=CC[C@@H]4[C@@]5(C)C[C@@H](O)[C@H](O)[C@@](C)(CO)[C@@H]5[C@H](O)C[C@]43C)[C@H]12 [Madecassoside],106% and 105%,103,99.8,111,97.8,106,99.9,110
COC(=O)C=Cc1ccc(O)c(OC)c1 [Ferulic acid methyl ester],106% and 99.9%,108,95.4,104,105,104,104,104
Cc1cc(-c2ccc(/N=N/c3ccc4c(S(=O)(=O)O)cc(S(=O)(=O)O)c(N)c4c3O)c(C)c2)ccc1/N=N/c1ccc2c(S(=O)(=O)O)cc(S(=O)(=O)O)c(N)c2c1O [Evans Blue],66.2% and 64.2%,62.8,63.8,72.2,67.4,64.7,66.2,67.6
CCOC(=O)Nc1ccc(NCc2ccc(F)cc2)nc1N [Flupirtine maleate],101% and 104%,104,91.5,105,101,103,100,110
CS(=O)(=O)c1cccc(C[C@H](NC(=O)c2c(Cl)cc3c(c2Cl)CCN(C(=O)c2ccc4ccoc4c2)C3)C(=O)O)c1 [Lifitegrast],96.8% and 97%,90.3,90.5,102,93.7,96.6,92.2,94.9
CCC(=O)OCC(=O)[C@@]1(OC(=O)CC)[C@@H](C)C[C@H]2[C@@H]3CCC4=CC(=O)C=C[C@]4(C)[C@@]3(F)[C@@H](O)C[C@@]21C [Betamethasone Dipropionate (Diprolene)],96.7% and 103%,98.8,106,109,94.5,96,113,120

SMILES,cell viability (K562; SRSF2 genotype: SRSF2 P95H/wt),cell viability (K562; SRSF2 genotype: SRSF2 wt/wt) [%],cell viability (MARIMO; SRSF2 genotype: SRSF2 P95H/wt) [%],cell viability (MARIMO; SRSF2 genotype: SRSF2 wt/wt) [%],cell viability (MOLM14; SRSF2 genotype: SRSF2 P95H/wt) [%],cell viability (MOLM14; SRSF2 genotype: SRSF2 wt/wt) [%],cell viability (OCI-AML2; SRSF2 genotype: P95H/wt) [%],cell viability (OCI-AML2; SRSF2 genotype: wt/wt) [%]
CCCCCCCCCC[C@H](C(=O)O)[C@]1(C(=O)O)CCC(=O)O1 [Spiculisporic Acid],107% and 103%,103,104,107,98.8,110,95.5,103
c1ccc(-c2[nH]ncc2-c2ccnc3ccccc23)nc1,105% and 109%,105,107,106,109,104,112,105
"O=S(=O)(O)CCS [Mesna (Uromitexan, Mesnex)]",107% and 96%,103,94.2,110,104,100,92,104
Cc1cccc(Nc2ccccc2C(=O)O)c1C [Mefenamic Acid],98.6% and 99.4%,96.4,103,92.8,94.5,98.5,106,101
CCOC(=O)c1c(CSc2ccccc2)n(C)c2cc(Br)c(O)c(CN(C)C)c12 [Arbidol HCl],50.6% and 70.1%,61.6,48,54.8,47.8,32.9,53.5,43.8
CC(=O)OCC(=O)[C@@]1(O)CC[C@H]2[C@@H]3CCC4=CC(=O)CC[C@]4(C)[C@@]3(F)[C@@H](O)C[C@@]21C [Fludrocortisone acetate],110% and 103%,104,105,109,111,102,113,119
Cc1c(NC(=O)c2ccc(C(C)(C)C)cc2)cccc1-c1cn(C)c(=O)c(Nc2ccc(C(=O)N3CCOCC3)cc2)n1,94% and 92.1%,90.8,91.5,97.4,96.1,93.4,82,87.4
CC(=O)OCC1=C(C(=O)O)N2C(=O)C(NC(=O)CSC(=NC(C)C)NC(C)C)C2SC1 (configuration not stated) [Cefathiamidine],103% and 98.2%,103,103,110,96.1,104,102,113
Cc1cc([C@@H](C)Nc2ccccc2C(=O)O)c2nc(N3CCOCC3)cc(=O)n2c1,88.7% and 86.4%,89.2,66.9,66.3,49.6,48.3,49.8,56.1
Cc1cc(O)c(-c2ccc([C@@H](C)CN)cc2)c2c1[nH]c(=O)c1sccc12 [OTS514 hydrochloride],19.6% and 29.6%,21.7,3.37,1.35,0.27,0.16,0.39,8.87
N#CC(=Cc1ccc(-c2cc(Cl)ccc2Cl)o1)C(=O)Nc1cccc2ncccc12,101% and 104%,91.8,99.1,99.8,116,112,88.3,92
CCOC(=O)C1=C(C)NC(C)=C(C(=O)OC)C1c1cccc(Cl)c1Cl (configuration not stated) [Felodipine (Plendil)],72.9% and 78.2%,79.9,79.2,88.8,78.4,86.3,78.9,87.1
"Cc1ccc2c(c1)C(=O)C1(O)CCN(c3ccccc3)C1=N2 (single isomer, unassigned; (-)) [(-)-Blebbistatin]",93.5% and 92.5%,94,88.4,98.6,61.3,60.7,80.5,90.4
O=C1C(c2[nH]c3ccccc3c2O)=Nc2ccccc21 [Indigo],105% and 106%,94.6,100,108,93,99.8,90,106
O=C([O-])c1ccccc1.[Na+] [Sodium benzoate],86.9% and 85.9%,86.1,83.9,90.9,93,89.5,86,97.5
C[C@@H](Nc1nc(N[C@H](C)C(F)(F)F)nc(-c2cccc(Cl)n2)n1)C(F)(F)F [Vorasidenib (AG-881)],91.3% and 90.9%,84.7,88.3,105,89,85.3,104,98.3
CC(=O)Oc1ccccc1C(=O)O.CC(=O)Oc1ccccc1C(=O)O.NC(N)=O [Carbasalate Calcium],105% and 106%,102,104,105,104,103,102,97.8
C=CC(=O)Nc1cc(Nc2nccc(-n3cc(CN(C)C)c(-c4ccccc4)n3)n2)c(OC)cc1N1CCOCC1,85.6% and 94.6%,84.8,76.5,80.2,74.2,75.5,63.9,63.3
C[C@@H](Nc1cc(F)cc(F)c1)c1cc(C(=O)N(C)C)cc2c(=O)cc(N3CCOCC3)oc12,87% and 91.9%,85.5,52,47.3,42.3,51.1,25.5,37.4
